Measurements taken from PubChem BioAssay AID1159580 (chemical genetic matrix, 2015).
Where “and” joins values, the source holds several entries; their conditions need not be identical. Equal values may be shown once. The whole screen tested about 5,500 compounds, of which about 2,000 (36%) were called active. Roughly 18% stayed inconclusive and do not appear here. Rule as the data show it: active = normalized growth mostly below about 0.91 (no sharp cut-off); inconclusive = no clear call, values can overlap the other calls; inactive = mostly above about 0.92. The list shows a part of the results.

Test: chemical genetic growth profiling, strain panel (AID 1159580);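 also: tested at 20 µM; growth read once vehicle control cultures reached saturation at 30 °C; 1 = growth at the plate median or of vehicle wells; lower values mean less growth of the strain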
Settings: growth OD

Measured: normalized growth

CC(C)(C)NCC(O)c1ccc(O)c(CO)c1 (stereo not given)
inactive: S. cerevisiae deletion strains, locus YJR075W, strain HOC1, active compounds read low 0.997 and 1.01 | S. cerevisiae deletion strains, locus YKL009W, strain mrt4, active compounds read low 1.02 | S. cerevisiae deletion strains, locus YKL068W, active compounds read low 1.01 | S. cerevisiae deletion strains, locus YKL085W, strain MDH1 (second series), active compounds read low 1.03 | S. cerevisiae deletion strains, locus YKL085W, strain MDH1, active compounds read low 1.03 | S. cerevisiae deletion strains, locus YKL160W, strain elf1, active compounds read low 1.02 | S. cerevisiae deletion strains, locus YKL190W, strain CNB1, active compounds read low 1.02 | S. cerevisiae deletion strains, locus YKR001C, strain vps1, active compounds read low 1.01 | S. cerevisiae deletion strains, locus YKR026C, strain gcn3, active compounds read low 0.999 | S. cerevisiae deletion strains, locus YKR091W, strain srl3, active compounds read low 1 | S. cerevisiae deletion strains, locus YLL001W, strain dnm1, active compounds read low 1.02 | S. cerevisiae deletion strains, locus YLL026W, active compounds read low 1 | S. cerevisiae deletion strains, locus YLL041C, strain sdh2, active compounds read low 1.02 | S. cerevisiae deletion strains, locus YLR027C, strain aat2, active compounds read low 1.01 | S. cerevisiae deletion strains, locus YLR039C, strain RIC1, active compounds read low 1.06 | S. cerevisiae deletion strains, locus YLR058C, strain SHM2, active compounds read low 1.01 | S. cerevisiae deletion strains, locus YLR102C, strain apc9, active compounds read low 1.01 | S. cerevisiae deletion strains, locus YLR113W, strain HOG1, active compounds read low 1.01 | S. cerevisiae deletion strains, locus YLR221C, strain rsa3, active compounds read low 1.01 | S. cerevisiae deletion strains, locus YLR258W, strain gsy2, active compounds read low 1.02 | S. cerevisiae deletion strains, locus YLR262C, strain YPT6 (second series), active compounds read low 1 | S. cerevisiae deletion strains, locus YLR262C, strain YPT6, active compounds read low 1.04 | S. cerevisiae deletion strains, locus YLR268W, strain sec22, active compounds read low 1.02 | S. cerevisiae deletion strains, locus YLR320W, strain mms22, active compounds read low 1.02 | S. cerevisiae deletion strains, locus YLR330W, strain CHS5, active compounds read low 1.01 | S. cerevisiae deletion strains, locus YLR342W, strain FKS1 (second series), active compounds read low 1.04 | S. cerevisiae deletion strains, locus YLR342W, strain FKS1, active compounds read low 1.01 | S. cerevisiae deletion strains, locus YLR357W, strain rsc2, active compounds read low 1.04 | S. cerevisiae deletion strains, locus YLR370C, strain arc18, active compounds read low 1.01 | S. cerevisiae deletion strains, locus YLR371W, strain rom2, active compounds read low 1 | S. cerevisiae deletion strains, locus YLR384C, strain iki3, active compounds read low 1.02 | S. cerevisiae deletion strains, locus YLR418C, strain cdc73, active compounds read low 1.05 | S. cerevisiae deletion strains, locus YML016C, strain PPZ1, active compounds read low 1.01 | S. cerevisiae deletion strains, locus YML032C, strain rad52, active compounds read low 1.01 | S. cerevisiae deletion strains, locus YML120C, strain ndi1, active compounds read low 1 | S. cerevisiae deletion strains, locus YML124C, strain tub3, active compounds read low 1.01 | S. cerevisiae deletion strains, locus YMR058W, strain fet3, active compounds read low 1 | S. cerevisiae deletion strains, locus YMR078C, strain ctf18, active compounds read low 1.02 | S. cerevisiae deletion strains, locus YMR125W, strain sto1, active compounds read low 1.03 | S. cerevisiae deletion strains, locus YMR129W, active compounds read low 1.01 | S. cerevisiae deletion strains, locus YMR205C, strain PFK2, active compounds read low 1.02 | S. cerevisiae deletion strains, locus YMR223W, strain ubp8, active compounds read low 1.06 | S. cerevisiae deletion strains, locus YMR231W, strain pep5, active compounds read low 1.01 | S. cerevisiae deletion strains, locus YMR263W, strain SAP30, active compounds read low 1.02 and 1 | S. cerevisiae deletion strains, locus YMR307W, strain GAS1, active compounds read low 1.11 and 0.997 and 0.979 | S. cerevisiae deletion strains, locus YNL067W, strain RPL9B, active compounds read low 1.01 | S. cerevisiae deletion strains, locus YNL071W, strain lat1, active compounds read low 1 | S. cerevisiae deletion strains, locus YNL128W, strain TEP1, active compounds read low 1.02 | S. cerevisiae deletion strains, locus YNL175C, strain NOP13, active compounds read low 1 and 1.03 | S. cerevisiae deletion strains, locus YNL183C, strain NPR1, active compounds read low 0.974 | S. cerevisiae deletion strains, locus YNL197C, strain WHI3, active compounds read low 1 and 1.01 | S. cerevisiae deletion strains, locus YNL209W, strain ssb2, active compounds read low 1.02 | S. cerevisiae deletion strains, locus YNL224C, strain SQS1, active compounds read low 0.996 and 1 | S. cerevisiae deletion strains, locus YNL233W, strain BNI4, active compounds read low 0.99 | S. cerevisiae deletion strains, locus YNL248C, strain rpa49, active compounds read low 1.03 | S. cerevisiae deletion strains, locus YNL250W, strain rad50, active compounds read low 1.02 | S. cerevisiae deletion strains, locus YNL271C, strain bni1, active compounds read low 1.02 | S. cerevisiae deletion strains, locus YNL298W, strain CLA4, active compounds read low 1.02 | S. cerevisiae deletion strains, locus YNL307C, strain MCK1, active compounds read low 1.02 | S. cerevisiae deletion strains, locus YNL322C, strain KRE1 (second series), active compounds read low 1.01 | S. cerevisiae deletion strains, locus YNL322C, strain KRE1, active compounds read low 1.01 and 1.03 | S. cerevisiae deletion strains, locus YNR049C, strain mso1, active compounds read low 1.01 | S. cerevisiae deletion strains, locus YNR052C, strain pop2, active compounds read low 1.02 | S. cerevisiae deletion strains, locus YOL006C, strain TOP1, active compounds read low 1.05 | S. cerevisiae deletion strains, locus YOL012C, strain htz1 1.03 | S. cerevisiae deletion strains, locus YOL147C, strain pex11, active compounds read low 1.02 | S. cerevisiae deletion strains, locus YOR001W, strain rrp6, active compounds read low 1.01 | S. cerevisiae deletion strains, locus YOR061W, strain CKA2, active compounds read low 1.01 | S. cerevisiae deletion strains, locus YOR069W, strain VPS5, active compounds read low 1.01 | S. cerevisiae deletion strains, locus YOR070C, strain gyp1, active compounds read low 1.02 | S. cerevisiae deletion strains, locus YOR080W, strain dia2, active compounds read low 1.03 | S. cerevisiae deletion strains, locus YOR083W, strain WHI5 (second series), active compounds read low 1.01 | S. cerevisiae deletion strains, locus YOR083W, strain WHI5, active compounds read low 0.966 | S. cerevisiae deletion strains, locus YOR106W, strain vam3, active compounds read low 1.01 | S. cerevisiae deletion strains, locus YOR136W, strain idh2, active compounds read low 1.02 | S. cerevisiae deletion strains, locus YOR144C, strain elg1, active compounds read low 1.02 | S. cerevisiae deletion strains, locus YOR184W, strain ser1, active compounds read low 1.02 | S. cerevisiae deletion strains, locus YOR231W, strain MKK1, active compounds read low 1.02 | S. cerevisiae deletion strains, locus YOR265W, strain rbl2, active compounds read low 1.01 | S. cerevisiae deletion strains, locus YOR270C, strain vph1, active compounds read low 1.02 | S. cerevisiae deletion strains, locus YOR290C, strain snf2, active compounds read low 1.03 | S. cerevisiae deletion strains, locus YOR316C, strain cot1, active compounds read low 1.01 | S. cerevisiae deletion strains, locus YPL051W, strain arl3, active compounds read low 1.01 | S. cerevisiae deletion strains, locus YPL055C, strain LGE1, active compounds read low 1.01 | S. cerevisiae deletion strains, locus YPL078C, strain atp4, active compounds read low 1 | S. cerevisiae deletion strains, locus YPL106C, strain sse1, active compounds read low 1.04 | S. cerevisiae deletion strains, locus YPL240C, strain hsp82, active compounds read low 1.02 | S. cerevisiae deletion strains, locus YPL241C, strain CIN2, active compounds read low 1.01 | S. cerevisiae deletion strains, locus YPL256C, strain CLN2, active compounds read low 1.04 | S. cerevisiae deletion strains, locus YPR119W, strain clb2, active compounds read low 1.01 | S. cerevisiae deletion strains, locus YPR141C, strain kar3, active compounds read low 1.01 | S. cerevisiae deletion strains, locus YPR163C, strain tif3, active compounds read low 1.02 | S. cerevisiae deletion strains, locus YPR167C, strain met16, active compounds read low 1.02 | S. cerevisiae deletion strains, strain wtn01, active compounds read low 1.04 | S. cerevisiae strains, strain wild type, active compounds read low 1.01
